Measurements taken from PubChem BioAssay AID651965 (National Center for Advancing Translational Sciences (NCATS), 2013).
Hit rate of the full screen: of about 340,000 compounds, about 6,400 (1.9%) were called active. Another 4% or so got no clear call; they are omitted. Calls come from the whole dose curve; as a rule, active = well fitted falling curve with a large enough effect; inconclusive = small, poorly fitted or top-dose-only effect; inactive = no such curve, though single readings can be large or run the other way. What follows is part of a selection rich in actives, with near analogues and random picks from the rest.

What follows are molecules tested against ATP-dependent Clp protease proteolytic subunit (Bacillus subtilis (strain 168)) (UniProt P80244) (assay: qHTS Assay for Activators of ClpP). Conditions: purified B. subtilis ClpP, FRET peptide cleavage, 20 min; series mostly up to 57.5 µM; activity change, negative = active: at the top concentration.
How it was run: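 Purified B. subtilis ClpP, 10 microg/mL final in Tris/HCl pH8 with KCl, BSA, glycerol and Tween-20, cleaved an Abz/nitrotyrosine-quenched decapeptide. Fluorescence (ex 320, em 430) was read at 0 and 20 min at room temperature. Delta was normalized to 5.8 microM ADEP and DMSO/no-enzyme controls.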
Note: the source files actives as falling curves though it sought activators and does not explain the sign; nearly all actives have a fitted effect of over 65% in size.
Potency is the fitted concentration of half-maximal effect.

ATP-dependent Clp protease proteolytic subunit (Bacillus subtilis (strain 168)), sequence (P80244 whole entry, looked up): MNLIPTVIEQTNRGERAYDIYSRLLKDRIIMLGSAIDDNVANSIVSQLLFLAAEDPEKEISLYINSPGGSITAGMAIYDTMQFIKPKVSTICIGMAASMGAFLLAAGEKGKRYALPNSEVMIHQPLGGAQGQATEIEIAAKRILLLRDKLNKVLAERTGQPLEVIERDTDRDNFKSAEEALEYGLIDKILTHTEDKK

Potency, active:
Cc1cc(NC(=O)CN2CCCC(C)C2)n(-c2nc3ccccc3s2)n1 (centres undefined) 17.8 µM
CC1=C(C(=O)Nc2cc(C)ccn2)C(c2cnn(C)c2)C2=C(CC(c3ccccc3)CC2=O)N1 (centres undefined) 31.6 µM
CCOc1ccc(NC(=O)N(CCC(C)C)C(C)c2ccco2)cc1 (centres undefined) 28.2 µM
Cc1cc(C(F)(F)F)nn1-c1nc(-c2ccco2)cc(C(F)(F)F)n1 35.5 µM
CC1=CC(C)(C)Nc2ccc(OC(=O)C(Cc3ccccc3)N3C(=O)C4CCCCC4C3=O)cc21 (centres undefined) 31.6 µM
Cc1cccc(C(=O)Nc2ccc(-c3nc4ncccc4o3)cc2C)c1 35.5 µM
COc1ccc(/C=N/NC(=O)c2ccc(Cl)cc2)cc1COC(C)=O 25.1 µM
CC(C)Nc1ccc(-n2nc3ccccc3[n+]2[O-])cc1 28.2 µM
CN(C)c1ccc(CSc2ccccc2)cc1 12.6 µM
CCOC(=O)NN1C(=O)c2ccccc2NC1c1ccccc1O (centres undefined) 25.1 µM
CN1CCN(c2oc(-c3ccc(COc4ccc(Cl)cc4)o3)nc2C#N)CC1 35.5 µM
O=C(COc1coc(CN2CCN(c3ccccc3)CC2)cc1=O)N1CCc2ccccc21 28.2 µM
Cc1ccc(-n2nc(CO)c(C(=O)NCCc3ccccc3)n2)cc1 10 µM
NC(=O)CSC1=Nc2ccccc2C2=NC(CCC(=O)NCc3ccc(F)cc3)C(=O)N12 (centres undefined) 28.2 µM
COC(=O)c1cc(OC)c(OC)cc1NC(=O)C1CCCO1 (centres undefined) 20 µM
O=C(Cc1cccc2ccccc12)Nc1ccc2oc(-c3ccccc3)nc2c1 20 µM
O=S(=O)(c1ccc(Cl)cc1)c1nnn2c1nc(NC1CCCC1)c1sccc12 25.1 µM
CCOC(=O)c1cc(C#N)c(N2CCCCC2)nc1-c1ccccc1 28.2 µM
Cc1cc(=O)oc2ccc(OCC(=O)O)cc12 31.6 µM
CCc1ccc(-c2cc(C(=O)NCc3ccco3)c3ccccc3n2)s1 28.2 µM
COC(=O)c1c(NC(=O)c2cccs2)sc2c1CCCC2 35.5 µM

Activity change, negative = active, inactive:
CC(C)(C)c1ccc(C(=O)C[n+]2cccc3cc(Cl)ccc32)cc1 -13.7%
CCOC(=O)CSc1nnc(CNC(=O)c2cccs2)n1-c1cc(OC)ccc1OC -0.328%
O=C(O)c1cc(S(=O)(=O)N(Cc2ccccc2)c2cccc(C(F)(F)F)c2)ccc1Cl 0.0784%
CCC(=O)N1CCCC1(C)C(=O)Nc1ccc2c(c1)CCN2C(C)=O (centres undefined) -1.31%
O=C(NCc1ccccc1Cl)c1csc([C@@H]2O[C@H](CO)[C@@H](O)[C@H]2O)n1 0.242%
COc1ccc(CCNC(=O)Cc2ccc(C)cc2)cc1OC -6.51%
Cc1csc[n+]1CCC1CCCCC1 -0.672%
O=C1NC(Cc2ccccc2)c2nc3ccc(Br)cc3c(=O)n2-c2cc3ccccc3cc21 (centres undefined) -10.4%
CCCCn1c(N)c(N(CCC(C)C)C(=O)c2ccc(COc3ccccc3)o2)c(=O)[nH]c1=O -5.35%
OC[C@@H]1CN(Cc2ccncc2)C[C@H](n2cnc3c(N4CCN(c5ccccc5)CC4)ncnc32)O1 -3.11%
O=C(NCc1cccnc1)c1cc(C2CCCN(C(=O)CCCc3ccccc3)C2)on1 (centres undefined) 1.82%
COc1ccc([C@H]2CC(=O)C[C@@H](CCn3cc(CC4CCCC4)nn3)O2)cc1 0.945%
COc1ccc(C(C)(O)c2nc(-c3ccc(C)c(C)c3)cs2)cc1 (centres undefined) -3.11%
Cc1cccc(NC(=O)CSc2nc(-c3ccco3)cc(C(F)(F)F)n2)c1C -2.67%
CC1(C(=O)Nc2cccc3c2CCCC3)CCN1C(=O)CCc1ccc(Cl)cc1Cl (centres undefined) 2.56%
CN(Cc1ccccc1F)c1cc2c(c3c1ccn3C)C1CCC2O1 (centres undefined) -8.78%
COc1ccc(CCNC(=O)c2ccc3c(c2)nc(C)n3-c2ccc(Br)cc2)cc1OC -1.76%
SCc1nc2ccc(Cl)cc2[nH]1 -5.53%
O=C(NNC(=O)C1CCN(c2ncccn2)CC1)c1ccccc1 -19.4%
COc1ccc(N2CCN(C(c3cc4ccc(C)cc4[nH]c3=O)c3nnnn3C3CCCC3)CC2)cc1 (centres undefined) -8.89%
Cc1ccc(Cc2c(-c3ccc(Cl)cc3)nc3c4ccccc4ccn23)cc1 49.9%
CN(C(=O)CSc1nncc2ccccc12)C1CCCCC1 -1.88%
Cc1ccc(-n2ncc3c(N4CCC(C(N)=O)CC4)ncnc32)cc1 4.6%
COc1ccc(NC(=O)CCCC2CCCCC2)c(OC)c1 -2.51%
CCc1nc2c(OCCOc3ccccc3)cccn2c1N(C)C(=O)c1ccc(OC)cc1 -0.66%
COc1cc2c(C(=O)O)c(C)n(C)c2c2ccccc12 3.23%
c1cc(-c2ccc3[nH]ccc3c2)n2ccnc2c1 4.02%
Cc1ccc(-c2cnc(C(O)c3cc(Cl)cc(Cl)c3)[nH]2)cc1 (centres undefined) 1.37%
Cc1cc(=O)[nH]c(SCc2cc(Cl)ccc2OC(F)F)n1 -0.513%
O=C(CSc1nnc(-c2ccc(NS(=O)(=O)c3ccccc3)cc2)o1)NCC1CCCO1 (centres undefined) -5.44%
Cc1ccc([C@H]2N[C@]3(CCCN(Cc4ccccc4)C3=O)[C@H]3C(=O)N(Cc4ccccc4)C(=O)[C@@H]23)cc1 1.37%
COc1cccc(C(NC(C)=O)c2nc(-c3cnc4ccccc4c3)cs2)c1 (centres undefined) -20.2%
O=C1COc2ccc(C(=O)COC(=O)c3ccccc3Cl)cc2N1 -2.91%
Cc1cc2oc(=O)cc(CN(C)Cc3ccccc3)c2cc1Cl -7.02%
COCCNC(=O)CSc1nc(N)c(NC(=O)c2ccco2)c(=O)[nH]1 1.56%
COc1cccc2[nH]c(C(=O)NCCc3ccccc3)cc12 4.06%
Cc1cc(=O)[nH]c(SCc2ccc(Cl)cc2)n1 0.425%
O=C1c2ccccc2C(=O)N1c1ccccc1S(=O)C(F)(F)F (centres undefined) -3.11%
CC(=O)NC(c1cccc(F)c1)c1nc(-c2cccc(F)c2)cs1 (centres undefined) -1.82%
CCc1nc2c(OCCc3cccc(OC)c3)cccn2c1N(C)C(=O)c1ccc(C)cc1 -1.31%
C[C@@H]1CN([C@@H](C)CO)C(=O)c2c(c3ccccc3n2C)-c2ccccc2CO[C@H]1CN(C)C(=O)C1CC1 -28.9%
Cc1cc([N+](=O)[O-])ccc1NC(=O)C1CCCO1 (centres undefined) -13.9%
Cc1ccc(-c2nc3ccc(Br)cn3c2Cc2ccccc2C(F)(F)F)cc1 -24.2%
CCOC(=O)c1c(-c2ccccc2)oc2ccc(OCC(N)=O)cc12 4%
CCCCC[C@H](C)N1C[C@@H](COCc2ccccc2)Oc2cc(N3CCC[C@@H]3CO)ccc2S1(=O)=O -18.2%
CC(C)(C)NC(=O)C(c1ccco1)N(Cc1ccc2c(c1)OCO2)C(=O)Cn1nnc2ccccc21 (centres undefined) -0.906%
CC1(C)O[C@H]2CC(=O)OCC23[C@H]2CC[C@@]4(C)[C@H](c5ccoc5)OC(=O)[C@H]5O[C@]54[C@]2(C)C(=O)C[C@@H]13 (some centres undefined) -0.868%
O=C(NCC(c1cccs1)N1CCOCC1)c1cc(-c2ccccn2)nc2ccccc12 (centres undefined) -5.18%
CCNC(=O)C1CCCN(C(=O)c2ccc(OC)cc2OC)CC1 (centres undefined) 1.83%
COCCNc1nc(Nc2ccccc2Cl)c2sc(-c3ccccc3)cc2n1 4.75%
Nc1ncnc2nnsc12 -12.1%
Cc1ccc(Cn2ccc(NC(=O)C3C4CCC(C4)C3C(=O)O)n2)cc1 (centres undefined) -28.6%
COc1cccc(NC(=S)NCc2ccccn2)c1 1.22%
Nc1nc2c(ncn2[C@@H]2O[C@H](CNS(=O)(=O)N3CCc4ccccc4C3)[C@@H](O)[C@H]2O)c(=O)[nH]1 -0.922%
COCCNc1nc(NCc2ccc(NC(C)=O)cc2)c2sccc2n1 -15.9%
O=C(NCc1ccc2c(c1)OCO2)c1cc(F)c(F)cc1Cl 0.908%
CCOCCCNc1c(CC)c(C)c(C#N)c2nc3ccccc3n12 -12.5%
O=c1[nH][nH]c2c1[C@H](c1ccc(Cl)cc1)O[C@H](CCc1ccccc1)C2 -0.921%
Cc1ccc(CSc2nc3cccnc3n2Cc2ccc(C(=O)NC3CC3)cc2)cc1 -21.3%
CS(=O)(=O)N1CCCCC1c1cc(C(=O)NCc2ccccc2)no1 (centres undefined) -3.64%
CC(c1ccco1)N(C(=O)c1ccc(S(=O)(=O)N2CCCCC2)cc1)c1ccccn1 (centres undefined) -0.1%
COCCCNC(=O)c1ccc(-c2c(C)noc2C)c2ccoc12 -22.5%
CC1=C(C(=O)N(C(C)C)C(C)C)CC(CC(=O)NCC2CCCCC2)C(=O)N1Cc1ccccc1 (centres undefined) 1.72%
CCOC(=O)C1=CCC(c2ccc(F)cc2)N(S(=O)(=O)c2ccc(C)cc2)C1 (centres undefined) -0.256%
Cc1nc2sccn2c(=O)c1S(=O)(=O)NCCc1ccccc1 4.27%
CCC(c1nnnn1-c1ccc2c(c1)OCCO2)N1CCN(c2ccc(C(F)(F)F)cn2)CC1 (centres undefined) -0.91%
Cc1nn(-c2ccccc2)c(Cl)c1/C=C/C(=O)c1ccc(O)cc1 -2.48%
O=C(O)c1ccccc1-c1ccccc1C(=O)NCCc1ccccc1 0.88%
Cc1occc1C(=O)Nc1nnc(C2CCCCC2)s1 1.56%
Nc1ncnc2c1ncn2[C@@H]1O[C@H](CNC(=O)[C@H](N)Cc2cccnc2)[C@@H](O)[C@H]1O -0.917%
N#Cc1c(-c2ccc(F)cc2)nc(-c2ccccc2)[nH]c1=O -3.09%
Oc1ccc(-c2[nH]ncc2-c2nc3ccccc3s2)c(O)c1 -25.2%
COc1ccc(Cl)cc1NC(=O)CNc1ccccc1F 1.27%
COCCN(Cc1ccco1)C(=O)Cn1ncc2c([nH]c3ccccc32)c1=O 4.44%
CCOC1=C2[C@@H](CN(S(=O)(=O)c3ccc(C)cc3)[C@H]2c2ccccc2F)[C@H]2C(=O)N(Cc3ccccc3)C(=O)[C@H]2C1 -5.97%
CC1(C(=O)NS(=O)(=O)c2ccccc2)CCN1C(=O)c1ccccc1 (centres undefined) -1.98%
Cn1c(=O)c2c(n3c4ccccc4nc13)NC(=O)CC2c1cccc(Cl)c1 (centres undefined) 4.02%
COc1ccccc1Nc1cc(C(=O)NCCCN(C)C2CCCCC2)c2ccccc2n1 -1.71%
